The panel holds about 83,000 compounds, 20% with a hit somewhere; the sample as a whole holds those more often.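 Activity criterion: percent growth below 10, measured after cells in 96-well plates were exposed to a single compound concentration for 48 hours.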 The source made the active and inactive calls.
The molecules below were run on MDA-MB-468 breast (assay: NCI-60 one-dose screen, 48 h (100 = growth as untreated, 0 = no growth, -100 = all killed)). Conditions: 10 µM unless noted.
With COc1ccc2c(c1)CCCC21C(=O)Nc2c(Cl)cccc21 (centres undefined) the growth was 109% (inactive). COc1ccc(Nc2nc(N)nc3c2CCN(Cc2ccc(OC)cc2OC)C3=O)cc1 was tested, and the growth was 95.6% (inactive). In the case of CC(c1cc(Cl)ccc1O)c1cc(Cl)ccc1O, the growth is reported as 6.87% (active). With N#CC1=C(c2ccccc2)Nc2c(c(-c3ccc(Cl)cc3)nn2-c2ccccc2)C12C(=O)Nc1ccc(Cl)cc12 (centres undefined) the growth was 70% (inactive).
